Measured values taken from PubChem BioAssay (EPA / NIEHS).
The source made the active and inactive calls. How the source made its calls: active means hit-call score of the fitted dose curve at least 0.9, where 1 is the maximum; inactive means score below 0.9.

What was measured:
[1] = ATG_CRE_CIS: Attagene CIS-FACTORIAL HepG2 Assay for human cAMP Responsive Element (CRE) binding protein 3 (AID 2282926); settings: HepG2 CRE cis-reporter, Attagene multiplexed mRNA; actives raise or lower the signal
Summary of the method: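 Endogenous CRE-binding activity in HepG2 is reported through a cis-regulated transfected reporter. Following a day of exposure, mRNA levels are determined by reverse transcription PCR and fluorescent fragment analysis; fits run in both directions versus DMSO.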

[2] = molecular target: CCAAT/enhancer-binding protein beta (Homo sapiens) (UniProt P17676); assay: ATG_C_EBP_CIS: Attagene CIS-FACTORIAL HepG2 Assay for human CCAAT/Enhancer Binding Protein (C/EBP) beta (AID 2282927); settings: HepG2 Attagene cis-factorial transcription factor reporter; actives raise or lower the signal
Summary of the method: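 Chemical-treated HepG2 cells (24 h) bearing cis-regulated reporter constructs were processed for total RNA, then reverse transcription, PCR amplification, fluorescent primer extension and fragment analysis; gain- and loss-of-signal were fitted against DMSO.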

[3] = ATG_DR4_LXR_CIS: Attagene CIS-FACTORIAL HepG2 Assay for human Liver X Receptor (LXR), DR4 submotif (AID 2282929); settings: HepG2 Attagene DR4 cis-reporter, mRNA transcription; actives raise or lower the signal
Summary of the method: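 DR4 cis-reporter in HepG2, 24 h exposure. Detection: RT-PCR, 6-FAM labelling, CE fragment analysis. Endpoint fitted bidirectionally, DMSO = baseline.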

[4] = molecular target: Aryl hydrocarbon receptor (Homo sapiens) (UniProt P35869); assay: ATG_Ahr_CIS: Attagene CIS-FACTORIAL HepG2 Assay for human Aryl Hydrocarbon Receptor (Ahr) (AID 2282930); settings: HepG2 AhR cis-factorial reporter transcription; actives raise or lower the signal
Summary of the method: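 Following 24 h of chemical dosing, transfected HepG2 liver cells with cis-driven reporter units were lysed for RNA; reporter mRNA was quantified via RT-PCR and capillary electrophoresis, and responses fitted bidirectionally from DMSO.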

[5] = ATG_AP_1_CIS: Attagene CIS-FACTORIAL HepG2 Assay for human Activator Protein 1 (AP-1) (AID 2282931); settings: HepG2 Attagene cis-factorial AP-1 reporter mRNA; actives raise or lower the signal
Summary of the method: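 Cis-regulated reporter units transiently expressed in HepG2 report endogenous transcription-factor activity. Signal: reporter mRNA at 24 h, via RT-PCR and fluorescent capillary electrophoresis. Endpoint derived by bidirectional fitting, DMSO as negative control.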

[6] = ATG_AP_2_CIS: Attagene CIS-FACTORIAL HepG2 Assay for human Activator Protein 2 (AP-2) (AID 2282932); settings: HepG2 AP-2 cis-reporter, Attagene transcription factor profiling; actives raise or lower the signal
Summary of the method: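 Bidirectional curve fitting against DMSO was applied to reporter mRNA signals from HepG2 cells 24 h after dosing. Cis-promoter reporter units, transiently transfected, were read by RT-PCR plus capillary electrophoresis.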

[7] = ATG_BRE_CIS: Attagene CIS-FACTORIAL HepG2 Assay for human Bone Morphogenetic Protein (BMP) Response Element (BRE) (AID 2282933); settings: HepG2 BMP response element reporter, Attagene transcription factor profiling; actives raise or lower the signal
Summary of the method: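 Transient MRTU transfection of human HepG2 liver cells; 24 h compound treatment; total RNA isolated, reverse-transcribed, PCR-amplified, 6-FAM labelled, HpaI-cut, capillary electrophoresis. DMSO = negative control/baseline, bidirectional fit.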

[8] = molecular target: Retinoic acid receptor alpha (Homo sapiens) (UniProt P10276); assay: ATG_DR5_RAR_CIS: Attagene CIS-FACTORIAL HepG2 Assay for human Retinoic Acid Receptor Alpha (RARE), DR5 submotif (AID 2282934); settings: HepG2 Attagene cis-factorial RARE DR5 reporter, mRNA; actives raise or lower the signal;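 on AC50: reporter responds to endogenous RAR alpha beta and gamma in HepG2 not RARA alone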
Summary of the method: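 Transfected HepG2 reporter cells are exposed to chemicals for 24 h. Then RNA is extracted and the DR5 element reporter transcript is measured by RT-PCR and capillary electrophoresis, with bidirectional curve fitting relative to DMSO.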

[9] = molecular target: Transcription factor E2F1 (Homo sapiens) (UniProt Q01094); assay: ATG_E2F_CIS: Attagene CIS-FACTORIAL HepG2 Assay for human E2F Transcription Factor 1 (AID 2282935); settings: HepG2 Attagene cis-reporter, E2F reporter RNA transcripts; actives raise or lower the signal
Summary of the method: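 Multiplexed cis-reporter assay: HepG2, transient transfection, 24 h dosing, mRNA quantitation by labeled RT-PCR and CE.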

[10] = ATG_E_Box_CIS: Attagene CIS-FACTORIAL HepG2 Assay for human Enhancer Box (E-box) (AID 2282936); settings: HepG2 E-box cis-reporter transcription, actives raise or lower the signal
Summary of the method: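 Multiplexed CIS reporter system in transiently transfected HepG2 cells measures native transcription factor activity. Reporter RNA after 24 h exposure is profiled by RT-PCR-capillary electrophoresis.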

[11] = ATG_M_61_CIS: Attagene CIS-FACTORIAL HepG2 Assay for M61 Transcription Factor (Internal Marker) (AID 2282937); settings: HepG2 Attagene CIS-FACTORIAL M61 internal marker reporter; actives raise or lower the signal
Summary of the method: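 Background-control endpoint: HepG2 cells with cis-regulated reporter constructs, 24 h exposure, reporter mRNA detected via fluorescent primer extension and capillary electrophoresis; values from bidirectional fitting with DMSO baseline.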

[12] = ATG_EGR_CIS: Attagene CIS-FACTORIAL HepG2 Assay for human Early Growth Response 1 (EGR1) (AID 2282938); settings: HepG2 Attagene CIS-FACTORIAL EGR reporter mRNA; actives raise or lower the signal
Summary of the method: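 Endpoint derived by bidirectional fitting versus DMSO vehicle. Method: cis-promoter reporter units transfected into HepG2, 24 h dosing, RNA isolation, RT-PCR with 6-FAM primer extension and HpaI digestion, then capillary electrophoresis fluorescence detection.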

[13] = ATG_M_19_CIS: Attagene CIS-FACTORIAL HepG2 Assay for M19 Transcription Factor (Internal Marker) (AID 2282939); settings: HepG2 Attagene CIS-FACTORIAL M19 internal marker reporter; actives raise or lower the signal
Summary of the method: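 Transfect HepG2 with MRTU reporter library → dose chemical, 24 h → isolate total RNA, reverse-transcribe with oligo(dT) → PCR, 6-FAM label, HpaI cut (2 h, 37 C) → capillary electrophoresis. Bidirectional fit vs DMSO.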

[14] = ATG_Ets_CIS: Attagene CIS-FACTORIAL HepG2 Assay for human Erythroblast Transformation Specific (ETS) (AID 2282941); settings: HepG2 ETS cis-reporter transcription, actives raise or lower the signal
Summary of the method: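 After transient cis-reporter transfection, HepG2 cells receive test chemical for 24 h. Reporter mRNA levels, measured by RT-PCR and capillary electrophoresis fluorescence, are analysed bidirectionally relative to the DMSO baseline.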

[15] = ATG_FoxO_CIS: Attagene CIS-FACTORIAL HepG2 Assay for human Forkhead box O (FoxO) (AID 2282943); settings: HepG2 Attagene cis-reporter, FoxO element, mRNA; actives raise or lower the signal
Summary of the method: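 24 h chemical exposure, HepG2 with transient cis-MRTU transfection. RNA extraction, oligo(dT) RT, reporter-specific PCR, primer-extension labelling, HpaI digestion, CE fragment analysis; bidirectional fit, DMSO baseline.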

[16] = ATG_GATA_CIS: Attagene CIS-FACTORIAL HepG2 Assay for human GATA Binding Protein (AID 2282944); settings: HepG2 GATA cis-element reporter, Attagene multiplex mRNA; actives raise or lower the signal
Summary of the method: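 Transient MRTU transfection, HepG2, 24 h compound exposure. Total RNA → oligo(dT) RT → PCR → 6-FAM primer extension → HpaI cut → CE. Bidirectional fit vs DMSO.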

[17] = ATG_GLI_CIS: Attagene CIS-FACTORIAL HepG2 Assay for human Zinc Finger Protein GLI1 (AID 2282945); settings: HepG2, Attagene cis-factorial reporter mRNA, GLI element; actives raise or lower the signal
Summary of the method: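 HepG2 cells transiently transfected with cis-promoter multiplexed reporter units report endogenous transcription factor activity. After 24 h chemical exposure, reporter mRNA was quantified by RT-PCR, 6-FAM labelling, HpaI digestion and capillary electrophoresis, with bidirectional fitting against DMSO.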

[18] = ATG_CMV_CIS: Attagene CIS-FACTORIAL HepG2 Assay for human CMV (Internal Marker) (AID 2282928); settings: HepG2 CMV promoter reporter, transcription factor profiling; actives raise or lower the signal;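 further: endpoint acts as a background internal control marker rather than a target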
Summary of the method: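 Cell system: HepG2, transiently transfected multiple reporter units under cis promoters. Exposure: 24 h. Detection: RT-PCR, FAM labeling, HpaI digestion, capillary electrophoresis. Analysis: bidirectional, DMSO baseline.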

[19] = molecular target: Hepatocyte nuclear factor 3-beta (Homo sapiens) (UniProt Q9Y261); assay: ATG_FoxA2_CIS: Attagene CIS-FACTORIAL HepG2 Assay for human Forkhead box A2 (FOXA2) (AID 2282942); settings: HepG2 cis-reporter transcription factor activity, 24 h; actives raise or lower the signal
Summary of the method: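 Measured: reporter mRNA induction or loss in HepG2 transiently carrying multiple cis-regulated reporter units, 24 h after dosing. Quantified by RT-PCR plus capillary electrophoresis, normalised to DMSO.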

Measured: AC50

Sequence of Hepatocyte nuclear factor 3-beta (Homo sapiens) (Q9Y261 whole entry, looked up): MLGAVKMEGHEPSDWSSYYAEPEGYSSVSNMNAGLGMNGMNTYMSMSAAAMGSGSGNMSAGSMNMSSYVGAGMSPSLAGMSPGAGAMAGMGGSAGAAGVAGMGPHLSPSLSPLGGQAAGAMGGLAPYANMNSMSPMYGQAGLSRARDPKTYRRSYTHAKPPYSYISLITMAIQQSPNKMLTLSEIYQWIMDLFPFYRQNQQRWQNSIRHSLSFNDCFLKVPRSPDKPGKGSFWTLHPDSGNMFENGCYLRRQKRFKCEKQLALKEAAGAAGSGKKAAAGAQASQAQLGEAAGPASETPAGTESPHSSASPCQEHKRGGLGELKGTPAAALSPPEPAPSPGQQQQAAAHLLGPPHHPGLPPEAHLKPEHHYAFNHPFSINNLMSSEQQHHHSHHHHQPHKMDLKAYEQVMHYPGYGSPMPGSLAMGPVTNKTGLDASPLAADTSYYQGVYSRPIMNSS
Sequence of Transcription factor E2F1 (Homo sapiens) (Q01094 whole entry, looked up): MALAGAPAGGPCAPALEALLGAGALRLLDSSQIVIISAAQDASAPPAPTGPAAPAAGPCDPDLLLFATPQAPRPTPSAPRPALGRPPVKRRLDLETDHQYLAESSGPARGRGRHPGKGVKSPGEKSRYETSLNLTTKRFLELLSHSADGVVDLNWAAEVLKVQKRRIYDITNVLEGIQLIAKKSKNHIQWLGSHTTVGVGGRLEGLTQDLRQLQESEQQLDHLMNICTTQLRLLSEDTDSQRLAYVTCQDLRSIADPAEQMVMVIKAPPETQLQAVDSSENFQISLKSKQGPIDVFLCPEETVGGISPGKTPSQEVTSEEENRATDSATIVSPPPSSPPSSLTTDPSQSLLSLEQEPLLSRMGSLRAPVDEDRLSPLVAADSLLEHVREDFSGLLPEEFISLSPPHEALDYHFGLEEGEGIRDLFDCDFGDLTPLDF
Sequence of Retinoic acid receptor alpha (Homo sapiens) (P10276 whole entry, looked up): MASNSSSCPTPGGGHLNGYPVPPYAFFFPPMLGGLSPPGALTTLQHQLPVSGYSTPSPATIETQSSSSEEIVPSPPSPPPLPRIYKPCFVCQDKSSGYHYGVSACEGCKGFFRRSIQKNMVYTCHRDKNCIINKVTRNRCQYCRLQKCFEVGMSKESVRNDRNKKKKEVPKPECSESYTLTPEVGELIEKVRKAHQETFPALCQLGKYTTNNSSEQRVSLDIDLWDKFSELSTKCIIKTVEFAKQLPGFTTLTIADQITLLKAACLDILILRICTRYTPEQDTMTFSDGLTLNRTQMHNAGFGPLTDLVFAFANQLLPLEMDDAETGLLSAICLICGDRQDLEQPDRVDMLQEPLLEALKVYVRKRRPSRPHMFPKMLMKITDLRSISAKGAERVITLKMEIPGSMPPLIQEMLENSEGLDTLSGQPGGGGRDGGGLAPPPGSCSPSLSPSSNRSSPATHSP
Sequence of Aryl hydrocarbon receptor (Homo sapiens) (P35869 whole entry, looked up): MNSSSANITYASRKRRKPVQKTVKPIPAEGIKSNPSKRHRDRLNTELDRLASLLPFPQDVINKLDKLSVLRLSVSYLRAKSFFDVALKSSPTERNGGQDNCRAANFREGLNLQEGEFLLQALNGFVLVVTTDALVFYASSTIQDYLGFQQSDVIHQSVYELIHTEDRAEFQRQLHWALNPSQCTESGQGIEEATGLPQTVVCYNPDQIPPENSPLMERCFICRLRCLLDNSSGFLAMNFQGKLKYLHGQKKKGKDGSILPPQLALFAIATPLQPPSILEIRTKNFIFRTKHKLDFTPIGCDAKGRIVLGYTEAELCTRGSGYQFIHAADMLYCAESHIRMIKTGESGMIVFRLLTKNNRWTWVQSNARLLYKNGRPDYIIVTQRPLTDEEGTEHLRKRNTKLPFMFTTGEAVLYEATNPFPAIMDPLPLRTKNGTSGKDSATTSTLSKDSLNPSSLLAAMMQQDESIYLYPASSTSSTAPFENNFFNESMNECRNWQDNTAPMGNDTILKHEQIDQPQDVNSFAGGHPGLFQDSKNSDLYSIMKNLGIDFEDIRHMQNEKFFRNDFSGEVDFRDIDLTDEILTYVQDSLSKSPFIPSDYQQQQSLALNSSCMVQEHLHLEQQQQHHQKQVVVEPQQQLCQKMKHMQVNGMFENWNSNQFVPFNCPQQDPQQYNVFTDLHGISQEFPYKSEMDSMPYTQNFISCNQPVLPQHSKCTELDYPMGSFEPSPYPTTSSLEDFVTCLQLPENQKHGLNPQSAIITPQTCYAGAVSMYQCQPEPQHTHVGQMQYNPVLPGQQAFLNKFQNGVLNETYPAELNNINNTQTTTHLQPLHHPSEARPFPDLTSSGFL
Sequence of CCAAT/enhancer-binding protein beta (Homo sapiens) (P17676 whole entry, looked up, the tested form may be a part): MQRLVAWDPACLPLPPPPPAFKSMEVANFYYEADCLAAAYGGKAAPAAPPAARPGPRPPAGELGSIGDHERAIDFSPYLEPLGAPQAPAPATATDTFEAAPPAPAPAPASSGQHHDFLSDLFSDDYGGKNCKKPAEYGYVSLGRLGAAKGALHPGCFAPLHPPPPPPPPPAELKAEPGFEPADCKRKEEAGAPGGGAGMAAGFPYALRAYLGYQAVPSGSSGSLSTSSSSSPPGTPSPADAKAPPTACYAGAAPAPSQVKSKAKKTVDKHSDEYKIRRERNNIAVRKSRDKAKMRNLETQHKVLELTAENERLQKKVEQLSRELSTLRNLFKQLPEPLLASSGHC

CC(C)C(OC(=O)c1ccccc1)C(C)(C)COC(=O)c1ccccc1 (stereo not given)
not listed: [18] | [19]
inactive: all other assays above

CCCCCCCCCC(=O)OC
active: [4] 74.7 µM
not listed: [1] | [10]
inactive: all other assays above

C/C=C(\C)C(=O)OCCc1ccccc1
not listed: [1] | [15]
inactive: all other assays above

CCCCCCCCSCCO
active: [2] 100 µM | [3] 148 µM
not listed: [1] | [4] | [18]
inactive: all other assays above

COC(=O)c1ccc(OC)cc1
not listed: [1] | [5] | [6] | [17] | [19]
inactive: all other assays above

CCCCOCC
not listed: [1] | [4] | [15]
inactive: all other assays above

Cc1ccc(S(=O)(=O)Oc2ccc(N=Nc3ccc(-c4ccc(N=Nc5c(O)ccc6cc(S(=O)(=O)O)cc(S(=O)(=O)O)c56)c(C)c4)cc3C)cc2)cc1
active: [7] 7.56 µM
not listed: [1] | [4] | [15]
inactive: all other assays above

CC(CN=Cc1ccccc1O)N=Cc1ccccc1O (stereo not given)
active: [18] 100 µM | [5] 100 µM
not listed: [1] | [4] | [10]
inactive: all other assays above

CC(C)(C)C1=CC(=O)C(C(C)(C)C)=CC1=O
active: [3] 50 µM | [8] 26.8 µM | [12] 50 µM | [14] 36.6 µM | [17] 81.7 µM
not listed: [1] | [6] | [15] | [16] | [18]
inactive: all other assays above

CCc1ccc(O)cc1
active: [4] 68.7 µM
not listed: [1] | [18]
inactive: all other assays above
